Data taken from the supplement of paper PMC4840960.
± gives the standard deviation of the averaged measurements.

Columns and labels:
[1] = system: E18 rat cortical neuron-glia co-culture; experiment: fiber score / MBP score (myelination specific beyond OL differentiation) (ratio); higher = more myelination-specific MBP alignment; conditions: treatment time: 8 days (DIV5-DIV13)
How it was run: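 Reported values are fiber score (continuous MBP fiber length per Olig2+ nucleus) divided by MBP score (thresholded MBP area × intensity per Olig2+ nucleus). They come from primary E18 rat cortical co-cultures treated with library compounds at 1 or 5 µM in myelination medium from DIV5 to DIV13, then fixed in 4 % paraformaldehyde, immunostained for MBP and Olig2 with DAPI, and analysed over four 10X fields per well in duplicate wells.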

[2] = system: E18 rat cortical neuron-glia co-culture; experiment: myelination (MBP fiber length per Olig2+ nucleus), % of 1 µM DAPT response (DMSO = 0) (% of DAPT); higher = more myelination, active = 50 or more; conditions: treatment time: 8 days (DIV5-DIV13)
How it was run: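 Rat cortical co-cultures from E18 tissue were dissociated with papain and plated at 20,000 cells/well on 96-well plates coated with poly-d-lysine/laminin. From DIV5 to DIV13, library compounds were added at 1 or 5 µM in myelination medium. After fixation in 4 % paraformaldehyde, cultures were immunostained for MBP and Olig2 and counterstained with DAPI, and four 10X fields were analysed in each of duplicate wells. The myelination value is the length of continuous straight MBP fibers per Olig2+ nucleus, normalised so that 0.1 % DMSO is 0 and a 1 µM positive control is 100.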

`CC(CN1c2ccccc2Sc2ccccc21)N(C)C` (configuration not stated) [Promethazine] was tested, and the “fiber score / MBP score” value ([1]; 1 µM) was 0.678, the “fiber score / MBP score” value ([1]; 5 µM) was 0.931 and the myelination ([2]; 1 µM) was -18.8 (inactive). For the same compound, the myelination ([2]; 5 µM) was -4.26 (inactive).
In the case of `c1ccc2[nH]c(-c3cscn3)nc2c1` [Thiabendazole], the “fiber score / MBP score” value ([1]; 1 µM) is reported as 1.05, the “fiber score / MBP score” value ([1]; 5 µM) is reported as 0.885 and the myelination ([2]; 1 µM) is reported as 0.461 (inactive). For the same compound, the myelination ([2]; 5 µM) was -0.348 (inactive).
With `CCOC(=O)[C@H](CCc1ccccc1)N[C@H]1CCc2ccccc2N(CC(=O)O)C1=O` [Benazepril] the “fiber score / MBP score” value ([1]; 1 µM) was 0.766, the “fiber score / MBP score” value ([1]; 5 µM) was 0.971 and the myelination ([2]; 1 µM) was -15.3 (inactive). For the same compound, the myelination ([2]; 5 µM) was -6.97 (inactive).
In the case of `CCN1CCCC1CNC(=O)c1cc(S(=O)(=O)CC)ccc1OC` (configuration not stated) [Sultopride], the “fiber score / MBP score” value ([1]; 1 µM) is reported as 0.758, the “fiber score / MBP score” value ([1]; 5 µM) is reported as 0.461 and the myelination ([2]; 1 µM) is reported as -20.9 (inactive). For the same compound, the myelination ([2]; 5 µM) was -59.3 (inactive).
`OCc1cc(C(O)CNCCCCCCOCCCCc2ccccc2)ccc1O` (configuration not stated) [Salmeterol] was tested, and the “fiber score / MBP score” value ([1]; 1 µM) was 0.225, the “fiber score / MBP score” value ([1]; 5 µM) was 0.0809 and the myelination ([2]; 1 µM) was -29.9 (inactive). For the same compound, the myelination ([2]; 5 µM) was -37.6 (inactive).
In the case of `COc1ccc(-c2cc(=O)c3c(OC)c(OC)c(OC)c(OC)c3o2)cc1OC` [Nobiletin], the “fiber score / MBP score” value ([1]; 1 µM) is reported as 1.28, the “fiber score / MBP score” value ([1]; 5 µM) is reported as 1.16 and the myelination ([2]; 1 µM) is reported as -36.3 (inactive). The myelination ([2]; 5 µM) was -46.5 (inactive).
`CN1CCCCC1CCN1c2ccccc2Sc2ccc([S+](C)[O-])cc21` (configuration not stated) [Mesoridazine] was tested, and the “fiber score / MBP score” value ([1]; 1 µM) was 0.531, the “fiber score / MBP score” value ([1]; 5 µM) was 0.747 and the myelination ([2]; 1 µM) was -39.6 (inactive). For the same compound, the myelination ([2]; 5 µM) was -20.4 (inactive).
`CC(CCc1ccccc1)NCC(O)c1ccc(O)c(C(N)=O)c1` (configuration not stated) [Labetalol] was tested, and the “fiber score / MBP score” value ([1]; 1 µM) was 0.511, the “fiber score / MBP score” value ([1]; 5 µM) was 0.693 and the myelination ([2]; 1 µM) was -16.1 (inactive). For the same compound, the myelination ([2]; 5 µM) was -9.26 (inactive).
With `Nc1nc(N)nc(-c2cc(Cl)ccc2Cl)n1` [Irsogladine] the “fiber score / MBP score” value ([1]; 1 µM) was 0.913, the “fiber score / MBP score” value ([1]; 5 µM) was 0.877 and the myelination ([2]; 1 µM) was -14.2 (inactive). For the same compound, the myelination ([2]; 5 µM) was -20.9 (inactive).
`C[C@H]1C[C@H]2[C@@H]3CCC4=CC(=O)C=C[C@]4(C)[C@@]3(Cl)[C@@H](O)C[C@]2(C)[C@@]1(O)C(=O)CO` [Beclomethasone] was tested, and the “fiber score / MBP score” value ([1]; 1 µM) was 0.828 ± 0.36, the “fiber score / MBP score” value ([1]; 5 µM) was 0.822 ± 0.021 and the myelination ([2]; 1 µM) was -2.48 (inactive). The myelination ([2]; 5 µM) was -7.92 (inactive).
`CC(C(=O)O)c1cccc(C(=O)c2ccccc2)c1` (configuration not stated) [Ketoprofen] was tested, and the “fiber score / MBP score” value ([1]; 1 µM) was 0.813, the “fiber score / MBP score” value ([1]; 5 µM) was 0.972 and the myelination ([2]; 1 µM) was -5.15 (inactive). The myelination ([2]; 5 µM) was -3.55 (inactive).
In the case of `O=C1[C@H](CC[C@H](O)c2ccc(F)cc2)[C@@H](c2ccc(O)cc2)N1c1ccc(F)cc1` [Ezetimibe], the “fiber score / MBP score” value ([1]; 1 µM) is reported as 0.641, the “fiber score / MBP score” value ([1]; 5 µM) is reported as 0.648 and the myelination ([2]; 1 µM) is reported as -31.2 (inactive). The myelination ([2]; 5 µM) was -37.1 (inactive).
In the case of `CCCN(CCC)S(=O)(=O)c1ccc(C(=O)O)cc1` [Probenecid], the “fiber score / MBP score” value ([1]; 1 µM) is reported as 0.973, the “fiber score / MBP score” value ([1]; 5 µM) is reported as 1.44 and the myelination ([2]; 1 µM) is reported as 0.863 (inactive). The myelination ([2]; 5 µM) was 11.7 (inactive).
For `N[C@@H](Cc1cc(I)c(Oc2ccc(O)c(I)c2)c(I)c1)C(=O)O` [Triiodothyronine], the “fiber score / MBP score” value ([1]; 1 µM) was 0.895, the “fiber score / MBP score” value ([1]; 5 µM) was 1.21 and the myelination ([2]; 1 µM) was -11.4 (inactive). For the same compound, the myelination ([2]; 5 µM) was 24.8 (inactive).
`Cc1ncc([N+](=O)[O-])n1CC(O)CCl` (configuration not stated) [Ornidazole] was tested, and the “fiber score / MBP score” value ([1]; 1 µM) was 0.58, the “fiber score / MBP score” value ([1]; 5 µM) was 0.686 and the myelination ([2]; 1 µM) was -14.7 (inactive). The myelination ([2]; 5 µM) was -1.4 (inactive).
In the case of `CC(=O)OCC[N+](C)(C)C` [Acetylcholine], the “fiber score / MBP score” value ([1]; 1 µM) is reported as 0.236, the “fiber score / MBP score” value ([1]; 5 µM) is reported as 0.34 and the myelination ([2]; 1 µM) is reported as -17.4 (inactive). For the same compound, the myelination ([2]; 5 µM) was -15.1 (inactive).
In the case of `CCN(CC)CC(=O)Nc1c(C)cccc1C` [Lidocaine], the “fiber score / MBP score” value ([1]; 1 µM) is reported as 0.745, the “fiber score / MBP score” value ([1]; 5 µM) is reported as 0.698 and the myelination ([2]; 1 µM) is reported as -26.3 (inactive). The myelination ([2]; 5 µM) was -24.5 (inactive).
In the case of `CC(C)(C)NCC(O)COc1cccc2c1CC(O)C(O)C2` (configuration not stated) [Nadolol], the “fiber score / MBP score” value ([1]; 1 µM) is reported as 0.767, the “fiber score / MBP score” value ([1]; 5 µM) is reported as 0.949 and the myelination ([2]; 1 µM) is reported as -13.9 (inactive). For the same compound, the myelination ([2]; 5 µM) was -7.81 (inactive).
